In PubChem BioAssay (NCI):
Compounds without any hit were thinned out: in the full panel of roughly 83,000, 20% have a hit.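 A percent growth of 40 corresponds to 60% growth inhibition; 0 means no net growth; -100 means all cells died. Active threshold: below 10.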 Calls of active or inactive are those of the source.

These compounds were tested on T-47D breast (assay: NCI-60 one-dose screen, 48 h (100 = growth as untreated, 0 = no growth, -100 = all killed)). Conditions: 10 µM.
`Cc1nc2cc(Nc3nc(NCCN)nc(Nc4ccc(F)cc4)n3)ccc2n1Cc1ccccc1` was tested, and the growth was 69.1% (inactive). With `Oc1cccc(Nc2nc(-c3ccccn3)cs2)c1` the growth was 87.3% (inactive). With `COc1ccc(-c2c3c(N)c4c(nc3nc3c2c(C)nn3-c2ccccc2)CCCC4)cc1` the growth was 84% (inactive). `O=C1c2cc(S(=O)(=O)O)ccc2C(=O)c2c1cccc2[N+](=O)[O-]` was tested, and the growth was 103% (inactive). For `COc1cc(CNCCN2C(=O)c3ccc4c5c(ccc(c35)C2=O)C(=O)N(CCNCc2cc(OC)c(OC)c(OC)c2)C4=O)cc(OC)c1OC`, the growth was -56.2% (active). In the case of `O=C1N/C(=C\c2ccccc2)c2ncccc21`, the growth is reported as 79.5% (inactive). With `FC(F)(F)c1cc(CNc2ncc(Br)c(Cl)n2)cc(C(F)(F)F)c1` the growth was 89.8% (inactive). In the case of `COc1ccc(OC2=C(C#N)C(=N)N3c4ccccc4Sc4ccccc4C3N2)cc1` (configuration not stated), the growth is reported as 87% (inactive). `COc1cc(C(=O)N(C(C)C)C2CCCCC2)cc(OC)c1OC` was tested, and the growth was 107% (inactive). For `COc1cc(/C=C/C(=O)C(=Cc2ccc(F)c(F)c2)C(=O)/C=C/c2ccc(O)c(OC)c2)ccc1O`, the growth was 44.1% (inactive). In the case of `O=C(c1ccc2ncc(-c3nc(NC4CC4)ncc3F)n2c1)N1CCOCC1`, the growth is reported as 32.2% (inactive). For `O=C(COc1cccc(/C=C2\COc3ccccc3C2=O)c1)c1ccccc1`, the growth was 75.3% (inactive). For `COc1ccc(Nc2[nH]n(C3=Nc4ccccc4Sc4ccccc43)c(=O)c2C#N)cc1`, the growth was 17.9% (inactive). For `O=c1oc2ccccc2cc1-c1csc(N/N=C/c2cc3ccccc3nc2Cl)n1`, the growth was 90.8% (inactive). In the case of `COc1cc(-c2nc(Nc3nc4ccccc4[nH]3)nc(N)c2C#N)cc(OC)c1OC`, the growth is reported as 57.8% (inactive). In the case of `CSc1ccc(OC(C)=O)cc1C`, the growth is reported as 90.6% (inactive). For `COCCOC1=C(Cl)C(=O)c2ccccc2C1=O`, the growth was -49% (active). For `CCN(CC)CCCNc1ccc(C)c2sc3ccccc3c(=O)c12`, the growth was 43.7% (inactive). For `CC[Si](CC)(CC)OC1[C@@H](O[Si](CC)(CC)CC)[C@@H](CNC(=O)NC)O[C@H]1n1cnc2c(NC(=O)Nc3ccccc3)ncnc21` (some centres not stated), the growth was 89.8% (inactive). `CCC(C)[C@H]1O[C@]2(CC[C@@H]1C)C[C@@H]1C[C@@H](C/C=C(\C)[C@@H](OC3C[C@H](OC)C(O[C@H]4C[C@H](OC)[C@@H](O)[C@H](C)O4)[C@H](C)O3)[C@@H](C)/C=C/C=C3\CO[C@@H]4[C@H](O)C(C)=C[C@@H](C(=O)O1)[C@]34O)O2` (some centres not stated) was tested, and the growth was 18.1% (inactive). In the case of `COC1(OC)C2(Cl)C=C(c3ccccc3)C1(Cl)C(Cl)=C2Cl` (configuration not stated), the growth is reported as 95.6% (inactive). In the case of `CSc1nnc(-c2sc3nnc(-c4ccccc4)c(-c4ccccc4)c3c2O)o1`, the growth is reported as 75% (inactive). For `COc1ccc(OC)c2ncccc12`, the growth was 100% (inactive). For `O=c1nc(NO)[nH]c(=O)n1Cc1ccccc1`, the growth was 92.8% (inactive). `C(=C\c1ccccc1)/CN1CCN(C(c2ccccc2)c2ccccc2)CC1` was tested, and the growth was 79.7% (inactive). `Cc1nn2c(-c3nc4ccc(Cl)cc4[nH]3)c(-c3ccc(F)cc3)nc2s1` was tested, and the growth was 91.2% (inactive). With `O=C1/C(=C/c2ccc(F)cc2)CN(Cc2cn(CCNc3ccnc4cc(Cl)ccc34)nn2)C/C1=C\c1ccc(F)cc1` the growth was -31.2% (active). `CCCN1CCN(c2ccc3nc(-c4ccc5nc(-c6ccc(C(F)(F)F)cc6)[nH]c5c4)[nH]c3c2)CC1` was tested, and the growth was 48% (inactive). `Cc1nc2cc(Nc3nc(Nc4ccc(F)cc4)nc(-c4cccs4)n3)ccc2n1Cc1ccccc1` was tested, and the growth was 23.3% (inactive). In the case of `Cc1ccc(N=c2nc3sc4c(C)ccc(C)c4n3c(N)c2C#N)cc1`, the growth is reported as 90.8% (inactive). For `CCC12CCC3c4ccc(O)cc4CCC3C1CC(O)C2O` (configuration not stated), the growth was 93.9% (inactive). In the case of `Clc1ccccc1Nc1ccc2nnc(-c3ccncc3)n2n1`, the growth is reported as 100% (inactive). For `Cc1ccc2nc(NC(=O)CSC(=S)N3CCN(C)CC3)sc2c1`, the growth was 105% (inactive). With `COc1ccc(Sc2ccc3[nH]c(=O)nc(N)c3c2)cc1` the growth was 94.3% (inactive). With `COc1ccc(C2OCC(C)(C)CO2)cc1OC` the growth was 97.3% (inactive). In the case of `CN1CCc2c(c3ccccc3c3ccccc23)C1`, the growth is reported as 55.5% (inactive). `CN1CCN(C(=O)OCCOCCOC(=O)N2CCN(C)CC2)CC1` was tested, and the growth was 109% (inactive). `CC1SC(c2ccc(Cl)cc2)N(CCc2cccs2)C1=O` (configuration not stated) was tested, and the growth was 9.51% (active). In the case of `NS(=O)(=O)c1cc(Br)c2c(c1)S(=O)(=O)NCN2`, the growth is reported as 102% (inactive). With `O=C1C(OCCOc2ccccc2)=C(OCCOc2ccccc2)C(=O)c2ccccc21` the growth was 78.2% (inactive).

These compounds were tested on BT-549 breast in the same assay as above. Conditions: 10 µM unless noted.
`Cc1nc2cc(Nc3nc(NCCN)nc(Nc4ccc(F)cc4)n3)ccc2n1Cc1ccccc1` was tested, and the growth was 90% (inactive). `Oc1cccc(Nc2nc(-c3ccccn3)cs2)c1` was tested, and the growth was 95.1% (inactive). `COc1ccc(-c2c3c(N)c4c(nc3nc3c2c(C)nn3-c2ccccc2)CCCC4)cc1` was tested, and the growth was 106% (inactive). `O=C1c2cc(S(=O)(=O)O)ccc2C(=O)c2c1cccc2[N+](=O)[O-]` was tested, and the growth was 98.3% (inactive). `COc1cc(CNCCN2C(=O)c3ccc4c5c(ccc(c35)C2=O)C(=O)N(CCNCc2cc(OC)c(OC)c(OC)c2)C4=O)cc(OC)c1OC` was tested, and the growth was -93.8% (active). With `FC(F)(F)c1cc(CNc2ncc(Br)c(Cl)n2)cc(C(F)(F)F)c1` the growth was 83.7% (inactive). In the case of `COc1ccc(OC2=C(C#N)C(=N)N3c4ccccc4Sc4ccccc4C3N2)cc1` (configuration not stated), the growth is reported as 96.9% (inactive). For `COc1cc(C(=O)N(C(C)C)C2CCCCC2)cc(OC)c1OC`, the growth was 143% (inactive). For `O=C(c1ccc2ncc(-c3nc(NC4CC4)ncc3F)n2c1)N1CCOCC1`, the growth was 52.4% (inactive). In the case of `O=C(COc1cccc(/C=C2\COc3ccccc3C2=O)c1)c1ccccc1`, the growth is reported as 45.5% (inactive). In the case of `COc1ccc(Nc2[nH]n(C3=Nc4ccccc4Sc4ccccc43)c(=O)c2C#N)cc1`, the growth is reported as 52.8% (inactive). In the case of `O=c1oc2ccccc2cc1-c1csc(N/N=C/c2cc3ccccc3nc2Cl)n1`, the growth is reported as 105% (inactive). With `COc1cc(-c2nc(Nc3nc4ccccc4[nH]3)nc(N)c2C#N)cc(OC)c1OC` the growth was 71.3% (inactive). In the case of `CSc1ccc(OC(C)=O)cc1C`, the growth is reported as 98% (inactive). `COCCOC1=C(Cl)C(=O)c2ccccc2C1=O` was tested, and the growth was -23% (active). In the case of `CCN(CC)CCCNc1ccc(C)c2sc3ccccc3c(=O)c12`, the growth is reported as 76.5% (inactive). In the case of `CC[Si](CC)(CC)OC1[C@@H](O[Si](CC)(CC)CC)[C@@H](CNC(=O)NC)O[C@H]1n1cnc2c(NC(=O)Nc3ccccc3)ncnc21` (some centres not stated), the growth is reported as 104% (inactive). `CCC(C)[C@H]1O[C@]2(CC[C@@H]1C)C[C@@H]1C[C@@H](C/C=C(\C)[C@@H](OC3C[C@H](OC)C(O[C@H]4C[C@H](OC)[C@@H](O)[C@H](C)O4)[C@H](C)O3)[C@@H](C)/C=C/C=C3\CO[C@@H]4[C@H](O)C(C)=C[C@@H](C(=O)O1)[C@]34O)O2` (some centres not stated) was tested, and the growth was -26.3% (active). In the case of `COC1(OC)C2(Cl)C=C(c3ccccc3)C1(Cl)C(Cl)=C2Cl` (configuration not stated), the growth is reported as 88.2% (inactive). With `CSc1nnc(-c2sc3nnc(-c4ccccc4)c(-c4ccccc4)c3c2O)o1` the growth was 74.1% (inactive). `COc1ccc(OC)c2ncccc12` was tested, and the growth was 97.4% (inactive). For `O=c1nc(NO)[nH]c(=O)n1Cc1ccccc1`, the growth was 103% (inactive). In the case of `C(=C\c1ccccc1)/CN1CCN(C(c2ccccc2)c2ccccc2)CC1`, the growth is reported as 92.2% (inactive). `Cc1nn2c(-c3nc4ccc(Cl)cc4[nH]3)c(-c3ccc(F)cc3)nc2s1` was tested, and the growth was 102% (inactive). With `O=C1/C(=C/c2ccc(F)cc2)CN(Cc2cn(CCNc3ccnc4cc(Cl)ccc34)nn2)C/C1=C\c1ccc(F)cc1` the growth was -91.1% (active). `CCCN1CCN(c2ccc3nc(-c4ccc5nc(-c6ccc(C(F)(F)F)cc6)[nH]c5c4)[nH]c3c2)CC1` was tested, and the growth was 73.5% (inactive). For `Cc1nc2cc(Nc3nc(Nc4ccc(F)cc4)nc(-c4cccs4)n3)ccc2n1Cc1ccccc1`, the growth was 69.5% (inactive). With `Cc1ccc(N=c2nc3sc4c(C)ccc(C)c4n3c(N)c2C#N)cc1` the growth was 97.2% (inactive). For `Clc1ccccc1Nc1ccc2nnc(-c3ccncc3)n2n1`, the growth was 101% (inactive). With `Cc1ccc2nc(NC(=O)CSC(=S)N3CCN(C)CC3)sc2c1` the growth was 97.4% (inactive). In the case of `COc1ccc(Sc2ccc3[nH]c(=O)nc(N)c3c2)cc1`, the growth is reported as 98.9% (inactive). In the case of `COc1ccc(C2OCC(C)(C)CO2)cc1OC`, the growth is reported as 109% (inactive). For `CN1CCc2c(c3ccccc3c3ccccc23)C1`, the growth was 94.7% (inactive). With `CN1CCN(C(=O)OCCOCCOC(=O)N2CCN(C)CC2)CC1` the growth was 98.7% (inactive). In the case of `CC1SC(c2ccc(Cl)cc2)N(CCc2cccs2)C1=O` (configuration not stated), the growth is reported as -39.3% (active). In the case of `NS(=O)(=O)c1cc(Br)c2c(c1)S(=O)(=O)NCN2`, the growth is reported as 108% (inactive). For `O=C1C(OCCOc2ccccc2)=C(OCCOc2ccccc2)C(=O)c2ccccc21`, the growth was 27.4% (inactive).
